TDP1 cell noCPT – qHTS for Inhibitors of human tyrosyl-DNA phosphodiesterase 1 (TDP1): qHTS in cells in absence of CPT | DT40 Tdp1-/- hTDP1 cells, no CPT, ATP luminescence, 48 h | Potency, µM (series often up to 46.2 µM), most hits filed as inhibitors | 420,000 compounds, 15% hits; also: nearly all actives have a fitted effect of over 55% in size
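DT40 Tdp1-/-;hTDP1 cells, no CPT (DMSO vehicle only), 400 cells/well; compounds pin-transferred; ≥48 hr, 37 °C; CellTiter-Glo 30 min RT dark, luminescence read.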
TDP1 inh – TDP1 (human) enzyme inhibition | AID 485290 | recombinant TDP1, AlphaScreen DNA substrate cleavage | Potency, µM (titrated, usually from 130 µM), actives largely listed as inhibitors | Q9NUW8 | 350,000 compounds, 0.28% hits; also: nearly all actives have a fitted effect of over 40% in size
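AlphaScreen read-out: signal falls as enzyme removes the 3' tyrosine-FITC from a 5'-biotinylated DNA oligo (15 nM, 5 min, RT). Enzyme was E. coli-made recombinant Tdp1 at 1 nM, exposed to compound for 15 min beforehand; beads 10 ug/ml, 10 min.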
ClpP mod – qHTS Assay for Activators of ClpP. ATP-dependent Clp protease proteolytic subunit (Bacillus subtilis (strain 168)), P80244. Potency, µM (highest dose often 57.5 µM). 340,000 compounds, 1.9% hits. purified B. subtilis ClpP, FRET peptide cleavage, 20 min; active = well fitted falling curve with a large enough effect; inconclusive = small, poorly fitted or top-dose-only effect; inactive = no such curve, though single readings can be large or run the other way; also: the source files actives as falling curves though it sought activators and does not explain the sign; nearly all actives have a fitted effect of over 65% in size
Target sequence (P80244 whole entry, looked up): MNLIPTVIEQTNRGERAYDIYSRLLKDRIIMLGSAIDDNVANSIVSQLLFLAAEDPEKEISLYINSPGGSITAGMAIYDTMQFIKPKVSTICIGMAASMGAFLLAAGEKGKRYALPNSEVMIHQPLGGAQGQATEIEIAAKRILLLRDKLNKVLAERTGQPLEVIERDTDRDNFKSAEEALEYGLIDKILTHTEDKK
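Purified B. subtilis ClpP, 10 microg/mL final in Tris/HCl pH8 with KCl, BSA, glycerol and Tween-20, cleaved an Abz/nitrotyrosine-quenched decapeptide. Fluorescence (ex 320, em 430) was read at 0 and 20 min at room temperature. Delta was normalized to 5.8 microM ADEP and DMSO/no-enzyme controls.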
DT40 TDP1 CPT – DT40-hTDP1 cell growth loss with CPT; chicken DT40 Tdp1-/-;hTDP1 cells + 20 nM CPT, ATP luminescence, 48 h; 420,000 compounds, 12% hits; Potency, µM (doses to about 46.2 µM), usual class: inhibitors; AID 686979; also: nearly all actives have a fitted effect of over 55% in size
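Chicken DT40 Tdp1-/- cells complemented with human TDP1, 400 cells/well, exposed to compounds plus 20 nM camptothecin for at least 48 h at 37 C; viability read as ATP content by CellTiter-Glo luminescence.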
Of the large screens only hits and unclear results are named; the others gave an inactive call. Compounds with a hit are over-represented: about 17% of the library has one in this group of screens. Unless noted, calls follow the shape of the dose curve; as a rule, active = well fitted curve in the direction sought with a large enough effect; inconclusive = small, poorly fitted or top-dose-only effect, or another doubt; inactive = no such curve, though single readings can be large; an effect the other way counts as inactive or inconclusive.

COC(=O)[C@]1(C)N[C@H](c2ccc(SC3CCCCC3)c(OC)c2)[C@@H]2C(=O)N(C)C(=O)[C@@H]21	TDP1 cell noCPT 12µM, DT40 TDP1 CPT inconclusive
CSCCC(C(=O)Nc1c(C)cccc1C)n1c(-c2ccc(-c3ccccc3)cc2)nc2ccccc21 (centres undefined)	TDP1 cell noCPT inconclusive, DT40 TDP1 CPT 10µM (no result: TDP1 inh)
Cc1nc2nc(SCC(=O)O)nn2c(C)c1Cc1c(F)cccc1Cl	none
CCC(=O)N1CCN(c2ccccc2NC(=O)COc2ccccc2Cl)CC1	TDP1 cell noCPT inconclusive, DT40 TDP1 CPT 23µM
COc1cccc(N2CCN(C(=O)c3cnn(C(C)(C)C)c3C3CCN(C(=O)OC(C)(C)C)CC3)CC2)c1	TDP1 cell noCPT inconclusive, DT40 TDP1 CPT inconclusive
CNc1ncnc2c1ncn2[C@@H]1O[C@H](COP(=O)(O)O)[C@@H](O)[C@H]1O	none (no result: TDP1 cell noCPT, ClpP mod, DT40 TDP1 CPT)
CCc1cc2c(=O)c(-c3cnn(-c4ccccc4)c3)c(C(F)(F)F)oc2c(CN(C)C)c1O	none
Cc1ccccc1NC(=O)c1nc(S(C)(=O)=O)ncc1N(Cc1ccco1)Cc1sccc1C	TDP1 cell noCPT 21µM, DT40 TDP1 CPT 16µM
O=C(CSc1nnc(-c2ccc(Br)cc2)n1CCc1ccccc1)NC1CCS(=O)(=O)C1 (centres undefined)	none (no result: ClpP mod)
CCCNc1nc2c(c(=O)[nH]c(=O)n2C)n1CCCc1ccccc1	none
Cc1cc(C(=O)COC(=O)c2ccc3c(c2)NC(=O)CS3)c(C)n1CC1CCCO1 (centres undefined)	TDP1 cell noCPT 16µM, DT40 TDP1 CPT inconclusive
Cc1nc2ccc3nc(NC(=O)c4ccc5c(c4)OCCO5)sc3c2s1	TDP1 inh 89µM, DT40 TDP1 CPT inconclusive
S=c1ncc2[nH]c(=S)[nH]c2[nH]1	TDP1 cell noCPT inconclusive (no result: TDP1 inh, ClpP mod)
COc1ccc(-c2noc(-c3ccccc3-c3ccccc3)n2)cc1OC	TDP1 cell noCPT 26µM, DT40 TDP1 CPT inconclusive
COc1ccc(C2/C=C\CN([S+](=O)([O-])c3ccc4ccccc4c3)C(C)C(=O)N2Cc2ccc(F)cc2)cc1 (centres undefined)	none (no result: TDP1 cell noCPT, ClpP mod, DT40 TDP1 CPT)
O=C(COC(=O)c1ccccc1O)Nc1cccc(S(=O)(=O)N2CCCC2)c1	none
COc1cccc(-c2sc3ccc(OC)cc3c2C#CCCO)c1	TDP1 cell noCPT inconclusive, DT40 TDP1 CPT 26µM
CC1=C(C(=O)Nc2cccnc2)C(c2ccccc2)n2nc(SCc3ccccc3)nc2N1 (centres undefined)	none
COc1ccc(CCNC(=O)c2c(O)c3cc(OC)c(OC)cc3[nH]c2=O)cc1OC	TDP1 cell noCPT inconclusive (no result: TDP1 inh)
CC(=O)N1CCC(C(=O)OCc2ccccc2F)(c2ccccc2)CC1	TDP1 cell noCPT 21µM, DT40 TDP1 CPT inconclusive
COc1cc(OC)c2c(-c3ccccc3)cc(=O)oc2c1C(CC(=O)N1CCCC1)c1ccc2c(c1)OCO2 (centres undefined)	TDP1 cell noCPT 20.6µM, ClpP mod inconclusive, DT40 TDP1 CPT inconclusive (no result: TDP1 inh)
CC1CCN(C2=NC(=O)/C(=C/c3ccccc3F)S2)CC1	TDP1 cell noCPT inconclusive (no result: TDP1 inh)
CN(CC(=O)Nc1ccccc1C(=O)NC1CC1)Cc1ccco1	none
CCN1CCN(c2nc3ccccc3nc2C(C#N)C(=O)OC2CCCCC2)CC1 (centres undefined)	TDP1 cell noCPT 23µM, DT40 TDP1 CPT 23µM
CCCCCCN1Cc2ccccc2C1	none
Cc1cc(Cl)ccc1-c1nc(NCc2ccccc2)nc2ccsc12	TDP1 cell noCPT inconclusive, DT40 TDP1 CPT inconclusive (no result: TDP1 inh)
O=C(CSc1nc(-c2ccc(F)cc2)cc(C(F)(F)F)n1)Nc1ccc2c(c1)OCO2	none
COC(=O)CS(=O)(=O)c1nnc([C@H](Cc2ccccc2)NC(=O)OC(C)(C)C)o1	TDP1 cell noCPT 1.6µM, DT40 TDP1 CPT 1.5µM
CC(C(=O)Nc1ccccc1)n1nnc2sc3c(c2c1=O)CCCC3 (centres undefined)	DT40 TDP1 CPT inconclusive

Bioassay records deposited in PubChem BioAssay by National Center for Advancing Translational Sciences (NCATS).
